mHTT-CaM PPI inh – disrupts binding of mutant huntingtin to calmodulin. AID 1671202. hit rate 3.6% among 190,000. AlphaScreen His-mHTT/GST-CaM binding, luminescence. inhibition, % at 15 µM. P42858;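 further: 0% = both proteins with DMSO and 100% = one protein alone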
Pf apPOL inh – Pf-apPOL DNA polymerase inhibition; Recombinant Pf-apPOL, molecular beacon fluorescence, 1.5 h; inhibition, % at 10 µM; hit rate 0.25% among 210,000; AID 1794808
* hit, by the source's call; . = no result given. Sampled rows, rich in hits. Any-hit rate of the full collection: about 3.6%. No stated cut-off is given here; in the data, active means inhibition above about 50%; inactive means the rest.

SMILES	mHTT-CaM PPI inh	Pf apPOL inh
O=C(O)c1cc2c3c(c1)C1C=CCC1C(c1cccc([N+](=O)[O-])c1)N3CC1CC=CC21 (configuration not stated)	70*	4
Cc1cc(C)cc(C(=O)N2CCC3(CC2)NC(=O)c2ccc(F)cc2N3C)c1	-10	1
CCCc1nn(-c2ccc(Cl)c(Cl)c2)c(C(C)C)c1C(=O)N1CCOCC1	62*	0
Oc1cc2c(cc1O)CCN=C2	1	.
Cc1ccc(C2=NN(C(=O)CN3CCOCC3)C(c3ccccc3Cl)C2)cc1 (configuration not stated)	48	-7
O=C(NC(Nc1ccc([N+](=O)[O-])cc1)C(Cl)(Cl)Cl)c1cccc([N+](=O)[O-])c1 (configuration not stated)	98*	-1
Nc1nonc1C(=NCCNc1ccc([N+](=O)[O-])cc1)NO	10	0
CC1=C(C(=O)N2CCOCC2)C(c2cccs2)C2=C(CCCC2=O)N1 (configuration not stated)	-2	-4
CNC(=O)c1cc(Nc2nnc(-c3ccc(C)c(S(N)(=O)=O)c3)c3ccccc23)ccc1OC	27	6
COc1cc(OC)cc(C(=O)Nc2nc(C(=O)NC(C)c3ccccc3)cs2)c1 (configuration not stated)	-9	-3
Cc1ccccc1OCC(=O)N1CCCC2(C1)Nc1ccccc1NC2=NC(C)(C)C (configuration not stated)	75*	6
O=C(Nc1ccccc1-c1nc2ccccc2s1)c1cc(=O)c2ccccc2o1	3	-1
O[C@H]1C[C@H](c2ccc(Cl)cc2)N(CC2CCCCC2)C[C@@H]1n1cc(C2CC2)nn1	80*	-9
Cc1ccc(/C=C/C2=NC(=C/c3ccc(Cl)cc3)/C(=O)O2)cc1	2	-6
Cc1ccc(CN2C(=O)NC3(CCN(C(=O)Cc4ccc(Cl)cc4)CC3)C2=O)cc1	1	-15
C=CCn1c(=O)c2c(ncn2Cc2cccc(F)c2)n(-c2ccccc2C)c1=O	7	-1
Cc1ccnc(NC(c2cccc([N+](=O)[O-])c2)c2ccc3cccnc3c2O)c1 (configuration not stated)	100*	-1
Cc1ncc(CO)c2cc(C(N)=O)c(=Nc3ccc(F)c(Cl)c3)oc12	37	2
COc1cccc(CNC(=O)c2cc(-c3cccnc3)nc3ccccc23)c1	39	-21
COc1ccc(NCc2ccc([N+](=O)[O-])s2)c(OC)c1	67*	22
O=C1CC(c2ccc(Cl)c(Cl)c2)CC(O)=C1C=NCCN1CCNCC1 (configuration not stated)	59*	-3
O=C1OC(c2ccc(-c3ccccc3)cc2)=N/C1=C\c1cccnc1	4	-2
CC1=CC(C)(C)Nc2cc(C(C)(C)C)c(O)cc21	95*	-4
Cc1ccc(-c2cnc(N3CCCC(C(=O)NC4CCCC4)C3)nc2)cc1 (configuration not stated)	-7	1
CCC(=O)NC1CCN(C(=O)C2CCC2)C1 (configuration not stated)	-5	-3
SMILES	mHTT-CaM PPI inh	Pf apPOL inh
O=C(Nc1ccc(Cl)cc1)c1cc(S(=O)(=O)NC2CCCC2)ccc1F	-3	49
COc1ccc(O)c(-c2cc(-c3ccccc3C)[nH]n2)c1	69*	7
Cc1nc2ccccn2c1-c1csc(N)n1	-1	.
CCN1C(=O)Cc2ccccc2C1C(=O)N1CCN(c2ccccc2)CC1 (configuration not stated)	14	-5
Cc1ccc(C)c(NC(=O)C2CC(=O)N(CCc3c[nH]c4ccc(F)cc34)C2)c1 (configuration not stated)	22	0
O=c1nc(/C=C/c2ccc(-c3cccc(Cl)c3)o2)cc(C(F)(F)F)[nH]1	91*	-6
O=[N+]([O-])c1ccccc1CN1CCN(C/C=C/c2ccccc2)CC1	29	-2
COc1ccc(Cl)cc1NC(=O)CSc1nc(=O)n(CCCO)c2c1CCCC2	57*	-18
COc1ccc(C(C)NC(C)=O)cc1OC (configuration not stated)	-8	-6
O=C(Cc1ccc(F)cc1)Nc1nnc(C2CC(=O)N(c3ccc(Cl)cc3)C2)o1 (configuration not stated)	67*	-6
CCCC12CN3CC(C)(CN(C1)C3c1ccccc1O)C2=O (configuration not stated)	-4	5
O=C(COc1ccc(F)cc1)Nc1nnc(C2CC(=O)N(c3ccc(F)cc3)C2)o1 (configuration not stated)	68*	-2
Cc1nc2c(C(=O)NC3CCCC3)cnn2c(C)c1Cc1cccc(Br)c1	10	0
COc1ccc(SC[C@H](CC(C)C)N2CCN(CCc3ccccc3)CCC2=O)cc1	100*	-5
CCOc1cc(/C=C2/SC(=Nc3ccccc3)NC2=O)ccc1O	45	-14
CC(C)C[C@@H](CSc1ccc(Br)cc1)N1CCN(CCc2ccccc2)CCC1=O	19	-5
O=C1OC(c2ccc([N+](=O)[O-])cc2)=N/C1=C\c1ccccc1Br	4	13
Cc1ccnc(NC(c2ccc3c(c2)OCO3)c2ccc3cccnc3c2O)c1 (configuration not stated)	99*	1
O=C(CC(=O)c1ccc(C(=O)CC(=O)c2ccccc2)cc1)c1ccccc1	23	-10
COc1ccc2nc(-c3ccc(OC)c(NC(=O)CC4CCCC4)c3)cn2n1	-10	-12
CCC(=O)N1CCC(c2ccn3ncc(C(=O)N4CCOCC4)c3c2)CC1	-3	2
O=C(C1=CN(c2cccc(F)c2)c2cc(F)ccc2S1(=O)=O)N1CCCCC1	20	7
CCOc1cccc2cc(C(=O)Nc3nccs3)c(=Nc3cccc(CC)c3)oc12	9	-3
COc1cc(Br)c(CN2CCCC(O)C2)cc1OC (configuration not stated)	-7	-2
CCCN1CCN(c2ncc3c(n2)CCN(Cc2ccc(Br)cc2)C3)CC1	32	-4
SMILES	mHTT-CaM PPI inh	Pf apPOL inh
COc1ccc(SC(=NN(C)C)c2cc(C(F)(F)F)cc(C(F)(F)F)c2)cc1OC	.	6
COC(=O)c1cccc(C(=O)N2CCc3ccccc3C2)n1	-5	-1
COc1cc(/C=C2\C(=O)ON=C2C)ccc1OCc1cccc(F)c1	100*	8
COc1ccc(C)cc1S(=O)(=O)NC1CCCC(OC(=O)Nc2ccc(F)cc2)C1 (configuration not stated)	22	-4
O=C(c1cccnc1N1CCNC(c2ccccc2)C1)N1CCN(c2ccc(F)cc2)CC1 (configuration not stated)	19	-3
Cc1cc(OCC(=O)N2N=C(C3CCCCC3)CC2(O)C(F)(F)F)ccc1Cl (configuration not stated)	100*	1
Nc1ccc2c(c1)/C(=C/c1ccccc1)c1ccccc1-2	100*	-1
COc1ccc(C)cc1N1CCN(C(=O)NC(C)(C)C)C(C)C1=O (configuration not stated)	1	-3
O=C(CN(C1CCCCC1)S(=O)(=O)c1ccccc1)N1CCN(c2ccc(F)cc2)CC1	60*	-5
COc1ccc(-n2c(C)cc(/C=C/[N+](=O)[O-])c2C)cc1Cl	75*	-2
O=C(CCCCCn1c(=O)[nH]c2ccsc2c1=O)NCc1ccccc1Cl	2	-2
CCCn1cc2c3c(cccc31)CN(C(=O)Nc1cccc(OC)c1)CC2	1	-2

Assay outcomes (PubChem)
